AmpC detergent: inhibitors of E. coli AmpC beta-lactamase with detergent; AmpC hydrolysis of nitrocefin, absorbance 480 nm, 0.01% Triton; 370,000 compounds, 0.041% hits; Potency, µM (highest dose often 114 µM), for inactives: top-dose activity change, negative = inhibition, most hits filed as inhibitors; AID 485294; P00811;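 note: 0% = no-compound wells and -100% = no-enzyme wells; nearly all actives have a fitted effect of over 25% in size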
Target sequence (P00811 whole entry, looked up): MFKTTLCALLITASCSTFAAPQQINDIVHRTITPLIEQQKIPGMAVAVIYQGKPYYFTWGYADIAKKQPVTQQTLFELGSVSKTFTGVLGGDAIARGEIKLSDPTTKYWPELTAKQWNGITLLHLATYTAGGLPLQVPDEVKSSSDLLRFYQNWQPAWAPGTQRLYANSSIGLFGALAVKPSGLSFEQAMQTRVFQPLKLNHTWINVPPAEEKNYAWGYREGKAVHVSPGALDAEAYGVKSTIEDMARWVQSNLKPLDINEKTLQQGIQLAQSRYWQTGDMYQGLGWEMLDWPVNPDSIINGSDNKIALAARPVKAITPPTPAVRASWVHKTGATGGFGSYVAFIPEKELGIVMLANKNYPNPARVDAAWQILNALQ
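AmpC (5.3 nM in the dispensed reagent) in 20 mM phosphate pH 7.0 with 0.01% (detergent screen) or 0.0001% Triton X-100 was preincubated with compounds for 15 min at room temperature. Nitrocefin was then added from an 800 uM solution, and hydrolysis was followed at 480 nm.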
Pf growth 48h: P. falciparum growth inhibition at 48 hours (one generation); Potency, µM (series often up to 28.7 µM), without a hit: top-dose activity change, negative = inhibition, most hits filed as inhibitors; P. falciparum luciferase growth in erythrocytes, 48 h; 310,000 compounds, 5.9% hits
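Compounds are pin-transferred into medium, infected erythrocytes (2% hematocrit, 0.1% parasitemia final) are added, and plates sit one parasite generation at 37 C in 5% CO2. Detection reagent is then added and luminescence measured.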
AMA1-RON2 inh: inhibitors of Plasmodium falciparum AMA1-RON2 interaction | AlphaScreen AMA1-biotinylated RON2 peptide binding | Potency, µM (series often up to 58.2 µM), for the others: at the highest dose activity change, negative = inhibition, usual class: inhibitors | AID 720542 | 360,000 compounds, 0.2% hits;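 note: 0% = vehicle wells and -100% = peptide control; nearly all actives have a fitted effect of over 45% in size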
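AMA1 (3D7) with his tag at 25 nM final met compounds first, then biotinylated RON2 peptide at 25 nM; detection used donor plus acceptor beads, 10 µg/mL apiece, read by AlphaScreen after 30 min at room temperature.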
HCV inh: HCV inhibition | 340,000 compounds, 3.4% hits | Potency, µM (highest dose often 41.8 µM), without a hit: at the top dose activity change, negative = inhibition, hits mostly inhibitors | Huh7.5.1 HCVcc-Cre infection, luciferase reporter, 44 h
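Seed cells (1,000/well) for 4 h; treat with compound and infect with HCVcc-Cre, moi about 0.5. Incubate 44 h, then detect luciferase activity.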
AmpC inh no detg: AmpC beta-lactamase inhibition without detergent; AmpC nitrocefin hydrolysis, absorbance 480 nm, 0.0001% Triton; Potency, µM (series often up to 57.1 µM), without a hit: top-dose activity change, negative = inhibition, actives largely listed as inhibitors; 330,000 compounds, 0.52% hits;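 note: plate controls were no compound for no effect and no enzyme for full effect; nearly all actives have a fitted effect of over 20% in size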
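20 mM phosphate pH 7.0 + 0.01% (detergent screen) or 0.0001% Triton X-100; 5.3 nM AmpC reagent; cpd preinc 15 min RT; nitrocefin (800 uM stock) to start; A480 q20 s × 4 min; Activity was normalised to no-enzyme and no-compound control wells.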
Pf growth 96h: P. falciparum growth inhibition at 96 hours | P. falciparum luciferase reporter growth, 96 h | Potency, µM (series often up to 28.7 µM), for inactives: at the highest dose activity change, negative = inhibition, most hits filed as inhibitors | 320,000 compounds, 6.9% hits | AID 504834
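Erythrocytes infected with luciferase-expressing P. falciparum were dispensed at 2% hematocrit and 0.05% parasitemia (final), then incubated with compounds 96 hours at 37 C in 5% CO2. Luminescence after detection reagent addition reported growth.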
* = called active by the depositor; ? = inconclusive; nt = not tested or not shown. Shown are actives, neighbours in structure and some others; about 11% of the full set was active somewhere. Calls come from the whole dose curve; as a rule, active = well fitted curve in the direction sought with a large enough effect; inconclusive = small, poorly fitted or top-dose-only effect, or another doubt; inactive = no such curve, though single readings can be large; an effect the other way counts as inactive or inconclusive. Unless noted, % is set by controls: 0 for no effect and ±100 for the full control effect; potency is the fitted concentration of half-maximal effect.

SMILES	AmpC detergent	Pf growth 48h	AMA1-RON2 inh	HCV inh	AmpC inh no detg	Pf growth 96h
CC(=O)Nc1ccc2c(c1)nc(CCN1CCC(C)CC1)n2C	7%	nt	0%	12%	-22%	11%
CC(=O)N1CCc2cc(S(=O)(=O)Nc3cccc(C(F)(F)F)c3)ccc21	-13%	nt	12%	13µM*	-8%	35%
COc1cc(OC)cc(-c2nc3n(n2)C(c2ccccc2)C(C(N)=O)=C(C)N3)c1 (stereo unspecified)	10%	nt	nt	nt	nt	nt
Cc1ccc2[nH]c3c(c2c1)CCCC3NC(=O)CCl (stereo unspecified)	?	2.3µM*	-11%	?	30%	13µM*
COc1ccc2cc(C(=O)C3CCCN(Cc4ccccn4)C3)ccc2c1 (stereo unspecified)	3%	9.3µM*	22%	-20%	70%	-21%
COc1ccc(Cl)cc1NC(=O)N1CCN(c2ccccc2OC)CC1	-7%	6.6µM*	-10%	-13%	57%	?
COc1cccc(NC(=O)Cn2c(-c3nonc3N)nc3ccccc32)c1	1%	nt	nt	nt	nt	nt
CCN1CSC(=S)N(Cc2ccccc2)C1	-9%	0%	3%	11µM*	-28%	11%
Cc1ccc(-c2cc(C(=O)N/N=C/c3ccccc3O)n[nH]2)o1	0%	5.2µM*	53%	?	-40%	?
Cc1cc2nc(-c3ccc(OCc4ccccc4C)cc3)cc(C(F)(F)F)n2n1	-1%	nt	nt	nt	nt	nt
CN(C)S(=O)(=O)c1cccc(NC(=O)CCSc2ccc(Cl)cc2)c1	?	8%	28%	10µM*	-24%	-2%
Cc1ccc(NC(=O)C2CCCN(c3nnc(-n4c(C)ccc4C)s3)C2)cc1Cl (stereo unspecified)	20%	nt	nt	nt	nt	nt
O=C(NCc1ccco1)C(c1cccs1)N(C(=O)C1COc2ccccc2O1)c1cccc(O)c1 (stereo unspecified)	5%	10µM*	7%	-17%	-17%	?
Cc1ccccc1NS(=O)(=O)c1ccc(OCC(=O)NCc2cccnc2)cc1	-11%	-9%	6%	-1%	-12%	?
CCN(CC)c1ccc(CNS(=O)(=O)c2cc3c(cc2C)NC(=O)CO3)cc1	17%	nt	nt	nt	nt	nt
CCOc1ccccc1CNC(=O)C1=C(C)C(=O)OC12CCN(C(C)=O)CC2	14%	nt	nt	nt	nt	nt
CCOC(=O)C1CCN(C(=O)C2CCN(C3=NS(=O)(=O)C(c4ccc(C)cc4)=C3CC)CC2)CC1	24%	nt	nt	nt	nt	nt
Cc1ccc(Cn2nc(C)c(C(=O)NCC(c3cccs3)N3CCOCC3)c2Cl)cc1 (stereo unspecified)	7%	12µM*	37%	4%	278%	?
COc1ccc(N2C(N)=NC(N)=NC2(C)C)cc1	-5%	0.033µM*	-9%	-19%	5%	?
CCC(CC)C(=O)Nc1c(C(=O)N2CCN(c3ccccc3F)CC2)oc2ccccc12	-7%	nt	nt	nt	nt	nt
CC(C)C[C@H](NC(=O)c1nc[nH]c1C(=O)N[C@@H](CCCCNC(=O)OC(C)(C)C)C(=O)OC(C)(C)C)C(=O)OC(C)(C)C	1%	3.7µM*	133%	?	94%	2.1µM*
CCn1cc([N+](=O)[O-])c(C(=O)N2N=C3/C(=C/c4cccs4)CCCC3C2c2cccs2)n1 (stereo unspecified)	-14%	?	-20%	10µM*	57%	?
Cc1cc(Br)cc2c1N(Cc1ccccc1OC(C)C)C(=O)C2=O	27%	nt	nt	nt	nt	nt
CC(=O)N1CCOc2cc(S(=O)(=O)Nc3cccc(C(F)(F)F)c3)c(Cl)cc21	26%	13µM*	nt	nt	85%	?
CCOc1ccc(S(=O)(=O)c2cn(Cc3ccc(C)cc3)c3ccc(OC)cc3c2=O)cc1	-1%	nt	nt	nt	nt	nt
COc1ccc(NC(=O)CCS(=O)(=O)c2ccc3c(c2)CCN3C(C)=O)cc1	-1%	6%	3%	11%	-1%	12µM*
CC1Cc2ccccc2N1S(=O)(=O)c1cccc(C(=O)NCCCO)c1 (stereo unspecified)	-5%	-14%	7%	-15%	19%	?
